The record followed here is PubChem BioAssay (Tox21).

Experiment [1] is described as follows: qHTS assay to identify small molecule antagonists of the glucocorticoid receptor (GR) signaling pathway - cell viability counter screen (AID 720693). Note: nearly all actives have a fitted effect of over 55% in size. The conditions noted are these: GR-bla HeLa viability, CellTiter-Glo luminescence, 18 h, with 5 nM dexamethasone present; series mostly up to 58.5 µM. A general note: Quantitative high-throughput screening tests each substance at several concentrations.

The nature of experiment [2]: qHTS assay for identifying genotoxic compounds that show differential cytotoxicity against isogenic chicken DT40 cell lines with known DNA damage response pathways - Rev3 mutant cell line (AID 743014). Note: nearly all actives have a fitted effect of over 55% in size. Note: potency is the fitted concentration of half-maximal effect. The note with it: chicken DT40 Rev3-/- viability, CellTiter-Glo, 40 h; series mostly up to 68.4 µM.
Experiment [3] can be described thus: qHTS assay for identifying genotoxic compounds that show differential cytotoxicity against isogenic chicken DT40 cell lines with known DNA damage response pathways - Rad54/Ku70 mutant cell line (AID 743015). Note: nearly all actives have a fitted effect of over 60% in size. Note: potency is the fitted concentration of half-maximal effect. The note with it: DT40 Rad54/Ku70 mutant viability, CellTiter-Glo, 40 h; series mostly up to 66.8 µM.
Experiment [4] in a line: qHTS assay to identify small molecule antagonists of the androgen receptor (AR) signaling pathway - cell viability counter screen (AID 743033; note: nearly all actives have a fitted effect of over 45% in size). The note with it: AR-bla HEK293 viability, CellTiter-Glo luminescence, 16 h; series mostly up to 58.5 µM.
In experiment [5] the target is Androgen receptor (Homo sapiens) (UniProt P10275). Nature of the experiment: qHTS assay to identify small molecule antagonists of the androgen receptor (AR) signaling pathway (AID 743035; active = well fitted inhibition curve with a large enough effect in the signal ratio in the repeat runs, not every such curve was filed as active; the % refers to the signal ratio). The conditions noted are these: HEK293 AR-UAS-bla, R1881-stimulated, beta-lactamase FRET, 16 h; series mostly up to 58.5 µM. A digest of the protocol: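 Reporter HEK293 cells were exposed to compounds and R1881 overnight (16 h, 37C); beta-lactamase activity was then quantified by FRET fluorescence.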

Experiment [6] shares this target. Nature of the experiment: qHTS assay to identify small molecule agonists of the androgen receptor (AR) signaling pathway (AID 743036; active = well fitted activation curve with a large enough effect in the signal ratio in the repeat runs, with a control signal flat, not every such curve was filed as active; the % refers to the signal ratio). The note with it: HEK293 AR-UAS-bla GripTite, beta-lactamase FRET ratio, 16 h; series mostly up to 62.4 µM. A digest of the protocol:
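AR-bla HEK293 cells, 2,000/well; 4 h preincubation 37C/5% CO2; compound (DMSO) 16 h at 37C; LiveBLAzer B/G FRET substrate 2 h RT; fluorescence intensity read-out.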

For experiment [7] the target is unchanged. In words: qHTS assay to identify small molecule agonists of the androgen receptor (AR) signaling pathway using the MDA cell line (AID 743040; note: nearly all actives have a fitted effect of over 20% in size). The note with it: MDA-kb2 AR-luc cells, MMTV luciferase, 16 h; series mostly up to 70.3 µM. A digest of the protocol: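 Luciferase read-out, ONE-Glo, 30 min RT. Cells: MDA-kb2 AR-luc, MMTV promoter with AR and GR response elements. Compound exposure 16 h, 37C, 0% CO2, after 5 h pre-incubation. qHTS agonist mode.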

Experiment [8] can be described thus: qHTS assay to identify small molecule antagonists of the androgen receptor (AR) signaling pathway using the MDA cell line - cell viability counter screen (AID 743041; note: nearly all actives have a fitted effect of over 45% in size; note: potency is the fitted concentration of half-maximal effect). The note with it: MDA-kb2 viability, CellTiter-Fluor, 16 h, cells co-treated with R1881 androgen agonist; series mostly up to 70.3 µM. A digest of the protocol:
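Cytotoxicity counter screen: MDA-kb2 AR-luc cells, compound + R1881, 16 h, 37C, 0% CO2; CellTiter-Fluor added at 15.5 h, fluorescence read after 30 min.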

Experiment [9] deals with Androgen receptor (Homo sapiens) (UniProt P10275). Nature of the experiment: qHTS assay to identify small molecule antagonists of the androgen receptor (AR) signaling pathway using the MDA cell line (AID 743042; note: nearly all actives have a fitted effect of over 55% in size). The conditions noted are these: MDA-kb2 AR-luc, MMTV luciferase, R1881 antagonist, 16 h; series mostly up to 70.3 µM. The method, boiled down:
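MDA-kb2 breast carcinoma cells carrying MMTV-luciferase (AR/GR responsive) were co-treated with compounds and the agonist R1881 for 16 h at 37C. Inhibition read as ONE-Glo luminescence; CellTiter-Fluor fluorescence measured in parallel for cytotoxicity.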

Experiment [10] is described as follows: qHTS assay for identifying genotoxic compounds that show differential cytotoxicity against isogenic chicken DT40 cell lines with known DNA damage response pathways - wild type cell line (AID 743012). Note: nearly all actives have a fitted effect of over 60% in size. Note: potency is the fitted concentration of half-maximal effect. The conditions noted are these: DT40 wild type chicken cells viability, CellTiter-Glo, 40 h; series mostly up to 68.4 µM. A digest of the protocol: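 Viability of DNA repair-proficient chicken DT40 cells was assessed by CellTiter-Glo luminescence following 40 h compound exposure at 37 C/5% CO2.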

Molecules are shown by their SMILES. Results filed as inconclusive are left out. Activity calls are given as the source filed them. Unless noted, calls come from the whole dose curve; as a rule, active = well fitted curve in the direction sought with a large enough effect in the repeat runs; inconclusive = weak or mixed curves; inactive = no such curve, though single readings can be large; an effect the other way counts as inactive or inconclusive.

Sequence of Androgen receptor (Homo sapiens) (P10275 whole entry, looked up): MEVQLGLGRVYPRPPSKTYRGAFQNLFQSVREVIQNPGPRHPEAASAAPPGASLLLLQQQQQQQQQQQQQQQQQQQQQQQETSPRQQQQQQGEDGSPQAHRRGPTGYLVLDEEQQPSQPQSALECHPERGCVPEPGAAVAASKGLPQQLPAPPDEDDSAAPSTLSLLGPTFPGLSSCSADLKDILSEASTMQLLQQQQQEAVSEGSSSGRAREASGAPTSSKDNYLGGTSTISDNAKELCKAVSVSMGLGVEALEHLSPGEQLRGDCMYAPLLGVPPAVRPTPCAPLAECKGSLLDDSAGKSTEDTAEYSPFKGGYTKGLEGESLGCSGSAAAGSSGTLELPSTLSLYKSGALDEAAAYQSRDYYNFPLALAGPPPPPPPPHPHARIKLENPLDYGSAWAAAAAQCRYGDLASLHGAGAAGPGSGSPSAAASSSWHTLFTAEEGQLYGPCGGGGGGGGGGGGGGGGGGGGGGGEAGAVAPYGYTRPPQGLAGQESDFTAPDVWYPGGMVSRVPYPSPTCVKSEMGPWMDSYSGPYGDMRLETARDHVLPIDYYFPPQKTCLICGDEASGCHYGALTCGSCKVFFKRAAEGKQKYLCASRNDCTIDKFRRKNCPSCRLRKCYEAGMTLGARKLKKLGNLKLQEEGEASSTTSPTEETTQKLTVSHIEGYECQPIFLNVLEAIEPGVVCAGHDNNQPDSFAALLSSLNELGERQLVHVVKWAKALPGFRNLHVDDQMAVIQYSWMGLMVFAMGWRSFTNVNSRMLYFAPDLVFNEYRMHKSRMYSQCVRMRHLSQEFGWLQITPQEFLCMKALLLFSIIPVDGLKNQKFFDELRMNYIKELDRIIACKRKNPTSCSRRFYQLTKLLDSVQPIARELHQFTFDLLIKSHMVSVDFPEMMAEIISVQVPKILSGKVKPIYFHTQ

For `CCCn1cnc2c1c(=O)n(CCCCC(C)=O)c(=O)n2C`, the Potency entry in [1], in [2], in [3], in experiment [4], in experiment [5] and in experiment [6] was “inactive” in each case. For the same compound, the Potency result in [7], in experiment [8] and in experiment [9] was “inactive” each time.
In the case of `O=C1C(O)=C(O)C(=O)C(O)=C1O`, the Potency entry in experiment [1], in experiment [10], in experiment [3], in experiment [4] and in experiment [8] was “inactive” each time.
In the case of `CN1C[C@H]2c3ccccc3Oc3ccc(Cl)cc3[C@@H]2C1`, the Potency result in [1] and in experiment [8] was “inactive” in each case. In addition, the figures for the Potency in experiment [10] and in [3] were 26.6 µM (active) and 29.8 µM (active), respectively.
With `NCCCN1CCOCC1`, the Potency result in experiment [1], in experiment [2], in [3], in [4], in [6] and in [7] was “inactive” in each case. Moreover, in experiment [9], the Potency result is “inactive”. Besides, the Potency in [8] is 30.6 µM (active).
As to `CC(C)Nc1ccc(NC(C)C)c2c1C(=O)c1ccccc1C2=O`, the Potency result in [1], in experiment [10], in [3] and in experiment [8] was “inactive” in each case.
On to `OC(CN1CCC(Cc2ccc(F)cc2)CC1)c1ccc(Cl)cc1` (stereo not given), for which the Potency result in [1], in experiment [4], in experiment [5], in experiment [6], in experiment [7] and in experiment [8] was “inactive” in each case. Besides, the Potency result in experiment [9] is “inactive”. The figures for the Potency in experiment [2] and in experiment [3] were 1.68 µM (active) and 2.11 µM (active), respectively.
Turning to `O=[N+]([O-])c1ccc(NCCO)c(OCCO)c1`, the Potency entry in experiment [1], in experiment [10], in experiment [3], in experiment [4], in [5] and in experiment [6] was “inactive” in each case. For the same compound, the Potency result in experiment [7] and in [9] was “inactive” throughout. Besides, the Potency in experiment [8] was 54.5 µM (active).
As for `Cn1c(=O)cc(Oc2ccc(F)cc2F)c2cnc(NCC(C)(C)O)nc21`, the Potency result in [1], in [10] and in [8] was “inactive” in each case. Moreover, the Potency in experiment [3] was 27.3 µM (active).
Regarding `O=C(NCCO[N+](=O)[O-])c1cccnc1`, the Potency result in experiment [1], in experiment [10], in [3], in experiment [4] and in experiment [8] was “inactive” in each case.
With `CCCCC1=NC2(CCCC2)C(=O)N1Cc1ccc(-c2ccccc2-c2nn[nH]n2)cc1`, the Potency result in [1], in experiment [10], in experiment [3], in experiment [4] and in experiment [8] was “inactive” throughout.
Turning to `CCN(CC)CCOC(=O)C(Cc1cccc2ccccc12)CC1CCCO1` (stereo not given), the Potency entry in experiment [1], in experiment [2], in experiment [3], in [4] and in experiment [8] was “inactive” throughout.
In the case of `CC(=O)NO`, the Potency entry in experiment [1], in [2], in experiment [3], in experiment [4], in experiment [5] and in [6] was “inactive” throughout. Besides, the Potency result in experiment [7], in experiment [8] and in experiment [9] was “inactive” throughout.
`CC(=O)c1ccc2c(c1)N(CCCN(C)C)c1ccccc1S2`: the Potency result in [1], in experiment [4] and in experiment [8] was “inactive” each time. For the same compound, the Potency in experiment [10] is 12.7 µM (active).
In the case of `CN(C)CCN(Cc1ccc(Cl)cc1)c1ccccn1`, the Potency entry in [1] and in experiment [8] was “inactive” throughout. Besides, the Potency in experiment [10] was 12.7 µM (active).
With `CCCCOC(=O)CCCCCCCC(=O)OCCCC`, the Potency result in experiment [1], in [10], in experiment [3], in experiment [4] and in experiment [8] was “inactive” in each case.
Take `CCCCCCCCCCCCCCOS(=O)(=O)O`: the Potency result in [1], in experiment [10] and in [8] was “inactive” in each case.
For `Cc1cccc(C)c1NC(=O)CN(CC(=O)O)CC(=O)O`, the Potency result in [1], in [10], in experiment [2], in experiment [4] and in [8] was “inactive” in each case.
As to `CC(=O)[O][Al]`, the Potency result in [1], in [2], in [3], in [4] and in experiment [8] was “inactive” in each case.
`c1ccc(CNCCNCc2ccccc2)cc1`: the Potency entry in experiment [1], in experiment [10], in [2], in experiment [4] and in experiment [8] was “inactive” in each case.
For the compound `O=C(O)C(S)C(S)C(=O)O` (stereo not given), the Potency entry in [1], in experiment [10], in experiment [2] and in [8] was “inactive” in each case.
For the compound `OCCNCc1ccccc1`, the Potency entry in [1], in [2], in experiment [3], in experiment [4], in experiment [5] and in experiment [6] was “inactive” throughout. In addition, the Potency result in experiment [7], in experiment [8] and in experiment [9] was “inactive” each time.
Turning to `Nc1c(CC(=O)O)cccc1C(=O)c1ccc(Br)cc1`, the Potency entry in experiment [1], in experiment [10], in experiment [3], in [4] and in experiment [8] was “inactive” in each case.
With `CCNc1cc(O)ccc1C`, the Potency result in experiment [1], in experiment [10], in [3], in [4] and in [8] was “inactive” throughout.
For `CC(C)O.CC(C)O.CCOC(=O)/C=C(\C)O.CCOC(=O)/C=C(\C)O.[Ti]`, the Potency entry in experiment [1], in experiment [2], in experiment [3], in experiment [4] and in experiment [8] was “inactive” each time.
For the compound `Nc1ccc(S(=O)(=O)Nc2ccccc2)cc1`, the Potency entry in experiment [1], in [2], in experiment [3], in [4] and in [8] was “inactive” each time.
`CCN(CC)CCNC(=O)c1cc(Br)c(N)cc1OC`: the Potency result in [1], in experiment [10], in experiment [3], in experiment [4] and in [8] was “inactive” throughout.
Regarding `Nc1cccc(S(=O)(=O)c2cccc(N)c2)c1`, the Potency result in experiment [1] and in experiment [8] was “inactive” in each case. Besides, the Potency in experiment [10] and in [3] was 61.1 µM (active) each time.
Regarding `Nc1ccc(N)c2c1C(=O)c1ccccc1C2=O`, the Potency entry in [1], in experiment [4], in experiment [6], in [7] and in experiment [9] was “inactive” throughout. For the same compound, the Potency in [2] was 27.3 µM (active); in [3], 7.7 µM (active).
For the compound `O=C(O)c1nc(Cl)c(Cl)c(Cl)c1Cl`, the Potency result in experiment [1], in experiment [2], in experiment [4] and in experiment [8] was “inactive” each time. In [3], the Potency was 61.1 µM (active).
